Test results from PMC5540273 (PLoS ONE, 2017).

System: MELK
Settings: concentration: 1 μM,replicates: in singlicate; n = 1
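Further: KINOMEscan kinase panel screen.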

| Compound | %Inh [%] |
| --- | --- |
| Cl.Oc1cc(-c2nc(-c3ccccc3)[nH]c2-c2ccncc2)ccc1Cl [SB-386023] | 23 |
| Cc1cc(C(=O)Nc2ccc(Oc3ccc4nc(NC(=O)C5CC5)cn4n3)cc2)nn1-c1ccccc1 | 8 |
| O=C(NCCNc1ccnc(NCc2ccc(F)cc2)n1)c1cc2ccccc2s1 [GSK1379944] | 0 |
| C[C@@H](Oc1cc(-c2cnn(C3CCNCC3)c2)cnc1N)c1c(Cl)ccc(F)c1Cl | 7 |
| CNC(=O)c1ccccc1Sc1ccc2c(/C=C/c3ccccn3)n[nH]c2c1 | 0 |
| C=CC(=O)Nc1cc2c(Nc3ccc(F)c(Cl)c3)ncnc2cc1OCCCN1CCOCC1 [GW781483] | 28 |
| CC(C)Nc1cc(-c2ccc3c(N)n[nH]c3c2)nc(N)n1 [GSK2221681] | 38 |
| Nc1nc(Nc2ccccc2)cc(-c2ccc3c(N)n[nH]c3c2)n1 [GSK2225749] | 58 |
| CN(C)CC(O)COc1ccc(Nc2nccc(-c3cnn4nc(N5CCOCC5)ccc34)n2)cc1 (centres unmarked) [GW767488] | 65 |
| Cc1cc2cn[nH]c2cc1-c1cccc2c(N)c(C(N)=O)nnc12 | 5 |
| O=C(NCCCN1CCOC1=O)c1cnc(NCc2cc(Cl)ccc2Cl)nc1NC1CCCC1 | 20 |
| CCn1c(-c2nonc2N)nc2c(C#CC(C)(C)O)nc(OCCN)cc21.Cl.Cl [GSK902056] | 0 |
| Cc1n[nH]c2ccc(-c3cc(OC[C@@H](N)Cc4ccccc4)cnc3-c3ccoc3)cc12.O=C(O)C(F)(F)F.O=C(O)C(F)(F)F [GSK507358] | 30 |
| CN(C)CCOc1ccc(-c2cc(-c3c[nH]nc3-c3ccccn3)ccn2)cc1 [GW835314] | 11 |
| Cl.Cl.NC[C@H](CC1CCCCC1)NC(=O)c1cc(Br)c(-c2ccnc3[nH]ccc23)s1 [GSK1581427] | 76 |
| CC(C)N1C(=O)Cc2cc(Nc3ncc(C(F)(F)F)c(NCc4cccc(S(C)(=O)=O)c4)n3)ccc21 | 0 |
| NC(=O)c1cc(-c2ccccc2)cc2c(C3CCNCC3)c[nH]c12 [GSK301362] | 0 |
| Cc1ccc2c(-c3ccncc3)c(-c3ccc(F)cc3)nn2c1.Cl [GW461484] | 14 |
| COc1ccc(C[C@@H](CN)NC(=O)c2cc(Br)c(-c3ccnc4[nH]ccc34)s2)cc1.Cl.Cl [GSK1389063] | 100 |
| Cl.Cl.Nc1nc(-c2ccc3c(N)n[nH]c3c2)cc(N2CCCC(NC(=O)c3ccccc3)C2)n1 (centres unmarked) [GSK2286775] | 0 |
| CCN(CC)CCOc1ccc(Nc2ncc3cc(-c4c(Cl)cccc4Cl)c(=O)n(C)c3n2)cc1 [SB-601273] | 62 |
| CCN(CC)CCCCNc1ncc2cc(-c3c(Cl)cccc3Cl)c(NC(=O)NC(C)(C)C)nc2n1 | 19 |
| Cc1ccc(-n2nc(C(C)(C)C)cc2NC(=O)Nc2ccc(OCCN3CCOCC3)c3ccccc23)cc1 [GW839464] | 7 |
| C[C@@H]1CCN(C(=O)CC#N)C[C@@H]1N(C)c1ncnc2[nH]ccc12 | 23 |
| C[C@H]1Oc2cc(cnc2N)-c2c(nn(C)c2C#N)CN(C)C(=O)c2ccc(F)cc21 | 30 |
| Cc1occc1-c1nc(N)c(OC[C@@H](N)Cc2c[nH]c3ccccc23)cc1-c1cc2c(C)n[nH]c2cn1 [GSK1660450] | 35 |
| Cl.Cl.NC[C@H](Cc1ccc(C(F)(F)F)cc1)NC(=O)c1cc(Br)c(-c2ccnc3[nH]ccc23)s1 [GSK1487252] | 76 |

System: MERTK
Settings: concentration: 1 μM,replicates: in singlicate; n = 1

| Compound | %Inh [%] |
| --- | --- |
| Cl.Oc1cc(-c2nc(-c3ccccc3)[nH]c2-c2ccncc2)ccc1Cl [SB-386023] | 0 |
| Cc1cc(C(=O)Nc2ccc(Oc3ccc4nc(NC(=O)C5CC5)cn4n3)cc2)nn1-c1ccccc1 | 88 |
| O=C(NCCNc1ccnc(NCc2ccc(F)cc2)n1)c1cc2ccccc2s1 [GSK1379944] | 34 |
| C[C@@H](Oc1cc(-c2cnn(C3CCNCC3)c2)cnc1N)c1c(Cl)ccc(F)c1Cl | 88 |
| CNC(=O)c1ccccc1Sc1ccc2c(/C=C/c3ccccn3)n[nH]c2c1 | 19 |
| C=CC(=O)Nc1cc2c(Nc3ccc(F)c(Cl)c3)ncnc2cc1OCCCN1CCOCC1 [GW781483] | 0 |
| CC(C)Nc1cc(-c2ccc3c(N)n[nH]c3c2)nc(N)n1 [GSK2221681] | 35 |
| Nc1nc(Nc2ccccc2)cc(-c2ccc3c(N)n[nH]c3c2)n1 [GSK2225749] | 26 |
| CN(C)CC(O)COc1ccc(Nc2nccc(-c3cnn4nc(N5CCOCC5)ccc34)n2)cc1 (centres unmarked) [GW767488] | 32 |
| Cc1cc2cn[nH]c2cc1-c1cccc2c(N)c(C(N)=O)nnc12 | 0 |
| O=C(NCCCN1CCOC1=O)c1cnc(NCc2cc(Cl)ccc2Cl)nc1NC1CCCC1 | 75 |
| CCn1c(-c2nonc2N)nc2c(C#CC(C)(C)O)nc(OCCN)cc21.Cl.Cl [GSK902056] | 0 |
| Cc1n[nH]c2ccc(-c3cc(OC[C@@H](N)Cc4ccccc4)cnc3-c3ccoc3)cc12.O=C(O)C(F)(F)F.O=C(O)C(F)(F)F [GSK507358] | 9 |
| CN(C)CCOc1ccc(-c2cc(-c3c[nH]nc3-c3ccccn3)ccn2)cc1 [GW835314] | 0 |
| Cl.Cl.NC[C@H](CC1CCCCC1)NC(=O)c1cc(Br)c(-c2ccnc3[nH]ccc23)s1 [GSK1581427] | 47 |
| CC(C)N1C(=O)Cc2cc(Nc3ncc(C(F)(F)F)c(NCc4cccc(S(C)(=O)=O)c4)n3)ccc21 | 52 |
| NC(=O)c1cc(-c2ccccc2)cc2c(C3CCNCC3)c[nH]c12 [GSK301362] | 38 |
| Cc1ccc2c(-c3ccncc3)c(-c3ccc(F)cc3)nn2c1.Cl [GW461484] | 13 |
| COc1ccc(C[C@@H](CN)NC(=O)c2cc(Br)c(-c3ccnc4[nH]ccc34)s2)cc1.Cl.Cl [GSK1389063] | 70 |
| Cl.Cl.Nc1nc(-c2ccc3c(N)n[nH]c3c2)cc(N2CCCC(NC(=O)c3ccccc3)C2)n1 (centres unmarked) [GSK2286775] | 0 |
| CCN(CC)CCOc1ccc(Nc2ncc3cc(-c4c(Cl)cccc4Cl)c(=O)n(C)c3n2)cc1 [SB-601273] | 95.9 |
| CCN(CC)CCCCNc1ncc2cc(-c3c(Cl)cccc3Cl)c(NC(=O)NC(C)(C)C)nc2n1 | 82 |
| C[C@@H]1CCN(C(=O)CC#N)C[C@@H]1N(C)c1ncnc2[nH]ccc12 | 0 |
| C[C@H]1Oc2cc(cnc2N)-c2c(nn(C)c2C#N)CN(C)C(=O)c2ccc(F)cc21 | 20 |
| Cc1occc1-c1nc(N)c(OC[C@@H](N)Cc2c[nH]c3ccccc23)cc1-c1cc2c(C)n[nH]c2cn1 [GSK1660450] | 31 |
| Cl.Cl.NC[C@H](Cc1ccc(C(F)(F)F)cc1)NC(=O)c1cc(Br)c(-c2ccnc3[nH]ccc23)s1 [GSK1487252] | 59 |
